Experimental data published in the supplement of paper PMC4466140.

What was measured:
Test in all cases: SPOT peptide array binding signal intensity (averaged, normalized) (arbitrary units (background-subtracted, floor 0; scale differs between SH3 domains)); higher = stronger binding of the SH3 domain to the peptide
AgAbp1 = molecular target: AgAbp1
Summary of the method: (§1)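 Cellulose membranes carried synthetic 15-mer peptides with cysteines swapped for serines. These were incubated overnight at 4°C with 10 μg/ml of GST-fused SH3 domains from four yeast species in TBS-based blocking buffer. Binding signal, detected with anti-GST antibody and quantified in Genespotter, is the normalized, background-subtracted spot intensity averaged over replicates, in arbitrary units specific to each domain.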

AgBbc1 = molecular target: AgBbc1
Summary of the method: as §1

AgBem1-D1 = molecular target: AgBem1-D1
Summary of the method: as §1

AgBzz1-D1 = molecular target: AgBzz1-D1
Summary of the method: as §1

AgBzz1-D2 = molecular target: AgBzz1-D2
Summary of the method: as §1

AgCyk3 = molecular target: AgCyk3
Summary of the method: as §1

AgFus1 = molecular target: AgFus1
Summary of the method: as §1

AgHof1 = molecular target: AgHof1
Summary of the method: as §1

AgHse1 = molecular target: AgHse1
Summary of the method: as §1

AgLsb1 = molecular target: AgLsb1
Summary of the method: as §1

AgLsb4 = molecular target: AgLsb4
Summary of the method: as §1

AgMyo5 = molecular target: AgMyo5
Summary of the method: as §1

AgNbp2 = molecular target: AgNbp2
Summary of the method: as §1

AgRvs167 = molecular target: AgRvs167
Summary of the method: as §1

AgSho1 = molecular target: AgSho1
Summary of the method: as §1

AgSla1-D1-D2 = molecular target: AgSla1-D1-D2
Summary of the method: as §1

AgSla1-D3 = molecular target: AgSla1-D3
Summary of the method: as §1

CaAbp1-D1 = molecular target: CaAbp1-D1
Summary of the method: as §1

CaAbp1-D2 = molecular target: CaAbp1-D2
Summary of the method: as §1

CaBbc1 = molecular target: CaBbc1
Summary of the method: as §1

CaBem1-D1 = molecular target: CaBem1-D1
Summary of the method: as §1

CaBzz1-D1 = molecular target: CaBzz1-D1
Summary of the method: as §1

CaBzz1-D2 = molecular target: CaBzz1-D2
Summary of the method: as §1

CaCyk3 = molecular target: CaCyk3
Summary of the method: as §1

CaFus1 = molecular target: CaFus1
Summary of the method: as §1

CaHof1 = molecular target: CaHof1
Summary of the method: as §1

CaHse1 = molecular target: CaHse1
Summary of the method: as §1

CaLsb1 = molecular target: CaLsb1
Summary of the method: as §1

CaLsb4 = molecular target: CaLsb4
Summary of the method: as §1

CaMyo5 = molecular target: CaMyo5
Summary of the method: as §1

CaNbp2 = molecular target: CaNbp2
Summary of the method: as §1

CaRvs167 = molecular target: CaRvs167
Summary of the method: as §1

CaRvs167-3 = molecular target: CaRvs167-3
Summary of the method: as §1

CaSho1 = molecular target: CaSho1
Summary of the method: as §1

CaSla1-D1-D2 = molecular target: CaSla1-D1-D2
Summary of the method: as §1

CaSla1-D3 = molecular target: CaSla1-D3
Summary of the method: as §1

ScAbp1 = molecular target: ScAbp1
Summary of the method: as §1

ScBbc1 = molecular target: ScBbc1
Summary of the method: as §1

ScBem1-D1 = molecular target: ScBem1-D1
Summary of the method: as §1

ScBzz1-D1 = molecular target: ScBzz1-D1
Summary of the method: as §1

ScBzz1-D2 = molecular target: ScBzz1-D2
Summary of the method: as §1

ScCyk3 = molecular target: ScCyk3
Summary of the method: as §1

ScFus1 = molecular target: ScFus1
Summary of the method: as §1

ScHof1 = molecular target: ScHof1
Summary of the method: as §1

ScHse1 = molecular target: ScHse1
Summary of the method: as §1

ScLsb1 = molecular target: ScLsb1
Summary of the method: as §1

ScLsb2 = molecular target: ScLsb2
Summary of the method: as §1

ScLsb3 = molecular target: ScLsb3
Summary of the method: as §1

ScLsb4 = molecular target: ScLsb4
Summary of the method: as §1

ScMyo3 = molecular target: ScMyo3
Summary of the method: as §1

ScMyo5 = molecular target: ScMyo5
Summary of the method: as §1

ScNbp2 = molecular target: ScNbp2
Summary of the method: as §1

ScPex13 = molecular target: ScPex13
Summary of the method: as §1

ScRvs167 = molecular target: ScRvs167
Summary of the method: as §1

ScSho1 = molecular target: ScSho1
Summary of the method: as §1

ScSla1-D1-D2 = molecular target: ScSla1-D1-D2
Summary of the method: as §1

ScSla1-D3 = molecular target: ScSla1-D3
Summary of the method: as §1

SpAbp1-D1 = molecular target: SpAbp1-D1
Summary of the method: as §1

SpBbc1 = molecular target: SpBbc1
Summary of the method: as §1

SpBzz1-D1 = molecular target: SpBzz1-D1
Summary of the method: as §1

SpBzz1-D2 = molecular target: SpBzz1-D2
Summary of the method: as §1

SpCyk3 = molecular target: SpCyk3
Summary of the method: as §1

SpHof1 = molecular target: SpHof1
Summary of the method: as §1

SpHof1-2 = molecular target: SpHof1-2
Summary of the method: as §1

SpHof1-3 = molecular target: SpHof1-3
Summary of the method: as §1

SpHse1 = molecular target: SpHse1
Summary of the method: as §1

SpLsb1 = molecular target: SpLsb1
Summary of the method: as §1

SpLsb4 = molecular target: SpLsb4
Summary of the method: as §1

SpMyo1 = molecular target: SpMyo1
Summary of the method: as §1

SpNbp2 = molecular target: SpNbp2
Summary of the method: as §1

SpPex13 = molecular target: SpPex13
Summary of the method: as §1

SpRvs167 = molecular target: SpRvs167
Summary of the method: as §1

SpSla1-D1-D2 = molecular target: SpSla1-D1-D2
Summary of the method: as §1

SpSla1-D3 = molecular target: SpSla1-D3
Summary of the method: as §1

B1: unnamed (peptide)
chain: GKFIPSRPAPKPPSS
SPOT peptide array binding signal intensity (AgAbp1): 978 | SPOT peptide array binding signal intensity (AgBbc1): 1050 | SPOT peptide array binding signal intensity (AgBem1-D1): 328 | SPOT peptide array binding signal intensity (AgBzz1-D1): 46 | SPOT peptide array binding signal intensity (AgBzz1-D2): 37 | SPOT peptide array binding signal intensity (AgCyk3): 2 | SPOT peptide array binding signal intensity (AgFus1): ≤ 0 | SPOT peptide array binding signal intensity (AgHof1): 51.8 | SPOT peptide array binding signal intensity (AgHse1): 8 | SPOT peptide array binding signal intensity (AgLsb1): 218 | SPOT peptide array binding signal intensity (AgLsb4): 19 | SPOT peptide array binding signal intensity (AgMyo5): 1850 | SPOT peptide array binding signal intensity (AgNbp2): 4160 | SPOT peptide array binding signal intensity (AgRvs167): 2.83 | SPOT peptide array binding signal intensity (AgSho1): 17 | SPOT peptide array binding signal intensity (AgSla1-D1-D2): 35 | SPOT peptide array binding signal intensity (AgSla1-D3): 9.25 | SPOT peptide array binding signal intensity (CaAbp1-D1): 922 | SPOT peptide array binding signal intensity (CaAbp1-D2): 764 | SPOT peptide array binding signal intensity (CaBbc1): 1370 | SPOT peptide array binding signal intensity (CaBem1-D1): 2020 | SPOT peptide array binding signal intensity (CaBzz1-D1): 1860 | SPOT peptide array binding signal intensity (CaBzz1-D2): 808 | SPOT peptide array binding signal intensity (CaCyk3): 88.5 | SPOT peptide array binding signal intensity (CaFus1): 54.5 | SPOT peptide array binding signal intensity (CaHof1): 0.5 | SPOT peptide array binding signal intensity (CaHse1): ≤ 0 | SPOT peptide array binding signal intensity (CaLsb1): ≤ 0 | SPOT peptide array binding signal intensity (CaLsb4): 53 | SPOT peptide array binding signal intensity (CaMyo5): 24

B2: unnamed (peptide)
chain: TTNRGPPPLPPRANV
SPOT peptide array binding signal intensity (AgAbp1): 2 | SPOT peptide array binding signal intensity (AgBbc1): 301 | SPOT peptide array binding signal intensity (AgBem1-D1): 53.5 | SPOT peptide array binding signal intensity (AgBzz1-D1): 385 | SPOT peptide array binding signal intensity (AgBzz1-D2): 144 | SPOT peptide array binding signal intensity (AgCyk3): 6 | SPOT peptide array binding signal intensity (AgFus1): ≤ 0 | SPOT peptide array binding signal intensity (AgHof1): 398 | SPOT peptide array binding signal intensity (AgHse1): 35.5 | SPOT peptide array binding signal intensity (AgLsb1): 513 | SPOT peptide array binding signal intensity (AgLsb4): 4310 | SPOT peptide array binding signal intensity (AgMyo5): 394 | SPOT peptide array binding signal intensity (AgNbp2): 4.5 | SPOT peptide array binding signal intensity (AgRvs167): 1710 | SPOT peptide array binding signal intensity (AgSho1): ≤ 0 | SPOT peptide array binding signal intensity (AgSla1-D1-D2): ≤ 0 | SPOT peptide array binding signal intensity (AgSla1-D3): 4 | SPOT peptide array binding signal intensity (CaAbp1-D1): 19 | SPOT peptide array binding signal intensity (CaAbp1-D2): ≤ 0 | SPOT peptide array binding signal intensity (CaBbc1): 590 | SPOT peptide array binding signal intensity (CaBem1-D1): 28 | SPOT peptide array binding signal intensity (CaBzz1-D1): 6090 | SPOT peptide array binding signal intensity (CaBzz1-D2): 2120 | SPOT peptide array binding signal intensity (CaCyk3): 10.5 | SPOT peptide array binding signal intensity (CaFus1): 22.5 | SPOT peptide array binding signal intensity (CaHof1): 101 | SPOT peptide array binding signal intensity (CaHse1): 73 | SPOT peptide array binding signal intensity (CaLsb1): 9 | SPOT peptide array binding signal intensity (CaLsb4): 4530 | SPOT peptide array binding signal intensity (CaMyo5): 6.25 | SPOT peptide array binding signal intensity (CaNbp2): 35 | SPOT peptide array binding signal intensity (CaRvs167): 1980 | SPOT peptide array binding signal intensity (CaRvs167-3): ≤ 0 | SPOT peptide array binding signal intensity (CaSho1): 0.5 | SPOT peptide array binding signal intensity (CaSla1-D1-D2): 436 | SPOT peptide array binding signal intensity (CaSla1-D3): 1.5 | SPOT peptide array binding signal intensity (ScAbp1): 12 | SPOT peptide array binding signal intensity (ScBbc1): 74 | SPOT peptide array binding signal intensity (ScBem1-D1): 6 | SPOT peptide array binding signal intensity (ScBzz1-D1): 144 | SPOT peptide array binding signal intensity (ScBzz1-D2): 8 | SPOT peptide array binding signal intensity (ScCyk3): 1 | SPOT peptide array binding signal intensity (ScFus1): ≤ 0 | SPOT peptide array binding signal intensity (ScHof1): 272 | SPOT peptide array binding signal intensity (ScHse1): 21.5 | SPOT peptide array binding signal intensity (ScLsb1): 576 | SPOT peptide array binding signal intensity (ScLsb2): 583 | SPOT peptide array binding signal intensity (ScLsb3): 6820 | SPOT peptide array binding signal intensity (ScLsb4): 3960 | SPOT peptide array binding signal intensity (ScMyo3): 492 | SPOT peptide array binding signal intensity (ScMyo5): 277 | SPOT peptide array binding signal intensity (ScNbp2): 43 | SPOT peptide array binding signal intensity (ScPex13): 2050 | SPOT peptide array binding signal intensity (ScRvs167): 2870 | SPOT peptide array binding signal intensity (ScSho1): 128 | SPOT peptide array binding signal intensity (ScSla1-D1-D2): 255 | SPOT peptide array binding signal intensity (ScSla1-D3): 15.2 | SPOT peptide array binding signal intensity (SpAbp1-D1): 41.5 | SPOT peptide array binding signal intensity (SpBbc1): 106 | SPOT peptide array binding signal intensity (SpBzz1-D1): 3230 | SPOT peptide array binding signal intensity (SpBzz1-D2): 11 | SPOT peptide array binding signal intensity (SpCyk3): 16 | SPOT peptide array binding signal intensity (SpHof1): 15.2 | SPOT peptide array binding signal intensity (SpHof1-2): 42.8 | SPOT peptide array binding signal intensity (SpHof1-3): 344 | SPOT peptide array binding signal intensity (SpHse1): ≤ 0 | SPOT peptide array binding signal intensity (SpLsb1): 1680 | SPOT peptide array binding signal intensity (SpLsb4): 4080 | SPOT peptide array binding signal intensity (SpMyo1): 853 | SPOT peptide array binding signal intensity (SpNbp2): ≤ 0 | SPOT peptide array binding signal intensity (SpPex13): 7 | SPOT peptide array binding signal intensity (SpRvs167): 2550 | SPOT peptide array binding signal intensity (SpSla1-D1-D2): 1 | SPOT peptide array binding signal intensity (SpSla1-D3): ≤ 0
